# CYP2C9 act – CYP2C9 (human) activation. P11712. recombinant CYP2C9, luciferin-H conversion, luminescence; hits give high values; factor 1 = untreated enzyme, 0 = blocked. activation factor at 5 µM. actives 1.4% (n = 96,000). AID 1024;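 active means activation factor of 2 or more for CYP2C9 at a 5 µM dose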;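 further: 0 = sulfaphenazole-blocked wells and 1 = vehicle-only wells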
# CYP2C9 inhib – inhibitors of human CYP2C9 | P11712 | CYP2C9 Supersomes, luciferin-H conversion, luminescence | inhibition, % at 5 µM | actives 20% (n = 96,000);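 active means blocking of liver enzyme CYP2C9 beyond about 50% at 5 µM, limit read from the data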
# CYP2C19 inh – blocks human cytochrome P450 2C19. CYP2C19 Supersomes, luciferin-H EGE luminescence, 30 min. AID 778. actives 21% (n = 96,000). P33261. inhibition, % at 5 µM;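 active means CYP2C19 inhibition above a set limit at 5 µM in the primary screen, cut at about 50% in these data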;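 further: plate controls were negative control wells for no effect and 2.5 mM tranylcypromine positive control for full effect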
# Target sequence (P33261 whole entry, looked up): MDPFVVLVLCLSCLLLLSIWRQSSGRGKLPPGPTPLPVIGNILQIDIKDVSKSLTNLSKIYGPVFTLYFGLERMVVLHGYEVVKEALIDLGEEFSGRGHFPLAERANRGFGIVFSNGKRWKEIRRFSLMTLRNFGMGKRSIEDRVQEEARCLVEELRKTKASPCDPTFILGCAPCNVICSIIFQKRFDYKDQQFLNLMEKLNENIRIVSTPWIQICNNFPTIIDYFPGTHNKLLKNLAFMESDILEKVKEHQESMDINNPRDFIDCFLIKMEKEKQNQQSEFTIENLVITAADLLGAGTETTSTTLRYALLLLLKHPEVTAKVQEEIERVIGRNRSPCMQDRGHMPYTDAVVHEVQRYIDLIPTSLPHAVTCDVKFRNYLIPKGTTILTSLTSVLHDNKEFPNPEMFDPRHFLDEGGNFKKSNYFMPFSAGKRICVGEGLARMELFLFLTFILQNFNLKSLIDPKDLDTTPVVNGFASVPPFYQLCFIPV
# PostGolgi yeast – growth inhibition of a yeast mutant, post-Golgi transport screen; post-Golgi transport phenotypic cell assay; inhibition, % at 10 µM; actives 0.9% (n = 98,000); AID 739;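 further: yeast cells grown in 1536-well plates; yeast grown about 18 h at 30C before absorbance read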
# PostGolgi ctrl – yeast control strain growth, post-Golgi counter-screen. efflux-deficient yeast background strain, growth absorbance A615, 16 h. inhibition, % at 10 µM. actives 5% (n = 98,000)
# CYP2C19 activ – increases human CYP2C19 enzyme activity. recombinant CYP2C19, luciferin-H EGE luminescence; hits give high values; 0 = fully inhibited enzyme, 1 = untreated enzyme. activation factor at 5 µM. 96,000 tested, under 10 active. AID 1025;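 active means activation factor of at least 2 at 5 µM in the primary screen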;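 further: 0 = wells with 2.5 mM tranylcypromine and 1 = vehicle-only wells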
# * = called active by the depositor; . = no result shown. Only some compounds are listed: those with a hit (about 32% of all), similar ones and a draw of the others. Unless noted, no stated cut-off is given here; in the data, active means inhibition above about 30%; inactive means the rest.
SMILES,CYP2C9 act,CYP2C9 inhib,CYP2C19 inh,PostGolgi yeast,PostGolgi ctrl,CYP2C19 activ
Cc1ccc(NC(=O)c2ccc(S(=O)(=O)N3CCC(C)CC3)cc2)cc1,0.7,26,23,-7,-2,0.8
COc1cccc(NC(=O)CCN2CCN(C)CC2)c1,1.1,-14,11,8,17,0.9
O=C(CCN1C(=O)c2ccccc2S1(=O)=O)Nc1nc2c(s1)CCCC2,0.1,88*,84*,-2,10,0.2
O=S(=O)(c1ccccc1)n1ccc(-c2cnc(-c3ccccc3)s2)n1,0.2,78*,12,-5,6,0.9
CCCN1C2CCCC1CC(NC(=O)c1cc(OC)c(OC)c(OC)c1)C2 (stereo not drawn),1,0,2,3,7,1
CCOC(=O)c1[nH]c(C)c(C(=O)OCCN2C(=O)c3ccccc3C2=O)c1C,0.2,85*,67*,3,1,0.3
COc1ccc(-n2c(NCCN(C)C)nc3sc4c(c3c2=O)CCCCC4)cc1,0.7,30,10,1,2,0.9
Cc1cccc2nc(CSCc3ccco3)cn12,1,0,64*,0,-8,0.4
COc1ccccc1OCCCCCc1c(C)n[nH]c1C,0.9,13,54*,-13,4,0.5
CC(NC(=O)Nc1nnc(C(F)(F)F)s1)(C(F)(F)F)C(F)(F)F,0.3,66*,6,4,16,0.9
O=C(Cc1cccs1)N1CCC(c2nc3c(nnn3Cc3ccc(F)cc3)c(=O)[nH]2)CC1,0,96*,41,-2,-7,0.6
N=c1sccn1CC(=O)NCCc1ccc(Cl)cc1,1.1,-11,6,-14,3,0.9
N#Cc1ccc(-c2cccnc2)nc1SCC(=O)Nc1sc2c(c1C#N)CCC2,1,-2,30,-1,9,0.7
O=C(C1CCCN(Cc2ccccc2C(F)(F)F)C1)N1CCCCC1 (stereo not drawn),0.7,34,25,-1,19,0.8
CCC1(C)OC(=O)N2CCc3c(C)[nH]c4c(C)ccc(c34)C21C (stereo not drawn),0.3,70*,69*,-1,32*,0.3
Cc1ccc(C(=O)CCNc2ccc(F)c(Cl)c2)o1,0.9,12,66*,-2,-4,0.3
Cc1ccc(CN2CCC(C(=O)NCCC(C)C)CC2)o1,0.9,13,4,5,-1,1
CCc1ccccc1NC(=O)CSC1=C(C#N)C(c2ccc(O)c(OC)c2)C2=C(CCCC2=O)N1 (stereo not drawn),0.4,56*,14,0,6,0.9
O=C1C(Cl)=C(N2CCOCC2)C(=O)N1c1cccc(Cl)c1,0.6,44,85*,0,3,0.1
COCCCNC(=O)c1c(N)n(/N=C/c2cccs2)c2nc3ccccc3nc12,0.3,67*,48,-5,16,0.5
O=C(Nc1ccc(C(F)(F)F)cc1)C1CCCN1S(=O)(=O)c1cccc2cccnc12 (stereo not drawn),0.4,57*,29,3,30*,0.7
CCOC(=O)c1sc(NC(=O)Nc2ccc(Cl)cc2)cc1C,0.8,18,42,3,62*,0.6
COc1ccc(NC(=O)CSc2ncn(-c3ccccc3)n2)cc1Cl,0.6,37,37,1,18,0.6
Cc1ccc(CNC(=O)C(C)OC(=O)c2ccco2)cc1 (stereo not drawn),0.4,55*,72*,-7,2,0.3
O=C(NC1CCN(Cc2nnnn2CCc2ccccc2)CC1)c1ccccc1F,0.8,16,-6,-5,-8,1.1
SMILES,CYP2C9 act,CYP2C9 inhib,CYP2C19 inh,PostGolgi yeast,PostGolgi ctrl,CYP2C19 activ
Oc1ccc(/C=N/Nc2cccc3cccnc23)c(O)c1,3*,-205,5,2,19,1
CC(=O)Nc1c2c(nn1-c1cccc(Cl)c1)CS(=O)C2 (stereo not drawn),1.1,-8,-4,1,2,1
COc1ccc(NC(=S)Nc2ccccn2)c(OC)c1,0.8,15,33,1,7,0.7
OC1(c2ccc(OC(F)F)cc2)CSC(=Nc2cccnc2)N1C1CC1 (stereo not drawn),0.6,42,100*,-6,30*,0
O=C(Nc1ccccc1)c1ccc2nc(-c3ccco3)c(-c3ccco3)nc2c1,0.3,67*,61*,3,0,0.4
CC(Sc1nnc(-c2cccs2)n1Cc1ccccc1)C(=O)NCc1ccc2c(c1)OCO2 (stereo not drawn),0.2,85*,48,-5,11,0.5
Cc1cc(C)c(C(=O)CSc2nnc(-c3cccnc3)n2C)c(C)c1,1,2,4,24,2,1
CC1=CC(c2ccc(Cl)cc2)n2nc(NC(=O)c3ccccc3)nc2N1 (stereo not drawn),0.6,43,10,0,-3,0.9
Cc1nc(-c2cccc(NS(=O)(=O)c3ccc4ccccc4c3)c2)cs1,1.6,-59,32,8,39*,0.7
CSc1ncccc1C(=O)OCC(=O)N(C)C1CCS(=O)(=O)C1 (stereo not drawn),1.2,-21,-8,0,18,1.1
O=C(CNC(=O)c1cccs1)NCC(=O)OCc1ccc(Cl)cc1,0.9,6,12,-1,32*,0.9
O=C1N/C(=N\N=C\c2ccccn2)SC1Cc1cccc(SC(F)F)c1 (stereo not drawn),1.5,-47,8,9,11,0.9
O=C(CN(C(=O)CCC(=O)Nc1nccs1)c1ccc(F)cc1)NCc1ccco1,0.7,32,65*,0,32*,0.3
CC(=O)NC1(C(F)(F)F)NC(=O)N(CC(C)C)C1=O (stereo not drawn),1.2,-22,-16,0,9,1.2
COc1ccc2[nH]c(=O)c(CN(CCCN3CCOCC3)C(=O)NCc3ccccc3)cc2c1,1,-1,-8,-2,6,1.1
CCOc1ccc2nc(SCC(=O)NC3CCS(=O)(=O)C3)[nH]c2c1 (stereo not drawn),1,-2,0,-1,7,1
Cc1ccc(CC(=O)Nc2nc3c(s2)CCCC3)cc1,0.1,87*,42,-2,3,0.6
COC(=O)C1=C(C)N(C)C(C)=C(C(=O)OC)C1c1ccc(C(=O)OC)cc1,0.1,92*,97*,5,17,0
CCCN(CCC)c1nc(N)nc(-c2cc(Cl)ccc2OC)n1,0.8,16,58*,9,56*,0.4
Cc1cc2ccccc2c(=O)n1CC(=O)NCC(=O)N1CCN(c2ccccc2F)CC1,2.1*,-110,-4,1,9,1
CC1Cc2cc(/C(O)=C3/C(=O)C(=O)N(CCCn4ccnc4)C3c3cccnc3)ccc2O1 (stereo not drawn),0.7,28,9,-2,5,0.9
CCCn1c(=O)c2ccccc2n2c(SCc3nc4ccccc4s3)nnc12,0.3,72*,90*,14,9,0.1
CCOc1cc2[nH]c(=S)n(CC3CCCN3CC)c(=O)c2cc1OCC (stereo not drawn),1.1,-6,-12,-4,13,1.1
CCOC(=O)Cc1nnc(NC(=O)CSc2nnc3c4ccccc4n(C(C)C)c3n2)s1,0,98*,78*,-7,7,0.2
CCCn1cc(NC(=O)c2cc3n(n2)C(C(F)(F)F)CC(c2ccccc2)N3)cn1 (stereo not drawn),1.1,-6,-3,-3,20,1

# Compound activity (PubChem)
